This is an account of results in patent US6124449, “High affinity TGFβ nucleic acid ligands and inhibitors” (NeXstar Pharmaceuticals, Inc.).

One assay has as its target T1, KGF (hKGF) (Homo sapiens, UniProt P21781 P21781:32-194).
T1 sequence: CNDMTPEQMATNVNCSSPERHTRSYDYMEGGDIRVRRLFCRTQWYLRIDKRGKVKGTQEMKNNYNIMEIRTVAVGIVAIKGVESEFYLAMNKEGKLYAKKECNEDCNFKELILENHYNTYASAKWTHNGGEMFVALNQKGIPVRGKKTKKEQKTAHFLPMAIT
The experiment in a line: filter; similar to random RNA. The settings on record: label: 5'-biotin for BIAcore specificity; proposed double pseudoknot; ssRNA; 2'-F C and U. (SPR reads the build-up and loss of mass on a sensor chip optically.)

Another assay deals with VEGF (hVEGF) (Homo sapiens, UniProt P15692-4 P15692-4:27-191). The experiment in a line: filter; similar to random RNA. The settings on record: chain copies: 2; label: 5'-biotin for BIAcore specificity; proposed double pseudoknot; ssRNA; 2'-F C and U.
VEGF (hVEGF), sequence (P15692 other isoform, or with tags, fused parts or gaps): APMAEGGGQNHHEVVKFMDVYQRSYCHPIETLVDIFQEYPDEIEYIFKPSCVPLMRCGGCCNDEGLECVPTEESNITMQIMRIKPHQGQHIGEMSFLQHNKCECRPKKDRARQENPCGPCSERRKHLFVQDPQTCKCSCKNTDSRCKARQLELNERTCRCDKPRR
For another assay, the target named is T2, TGF-beta2 (Homo sapiens, UniProt P61812 P61812:303-414).
T2 sequence: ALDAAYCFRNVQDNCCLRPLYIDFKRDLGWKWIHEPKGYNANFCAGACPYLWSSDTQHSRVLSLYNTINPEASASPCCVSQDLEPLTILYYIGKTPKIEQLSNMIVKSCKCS
The experiment in a line: filter; similar to random RNA by filter. The settings on record: chain copies: 2; label: 5'-biotin for BIAcore specificity; proposed double pseudoknot; ssRNA; 2'-F C and U.

With “GGGAGGACGAUGCGGGGGUUAUUGGGCGUCAACAUCCCCGAUUCUUUUCACGUCCAGACGACUCGCCCGA”, the binding signal with KGF (hKGF) is greater than 34000 fold Kd vs hTGF-beta1; in the assay with VEGF (hVEGF), greater than 340000 fold Kd vs hTGF-beta1; in the assay with TGF-beta2, greater than 340000 fold Kd vs hTGF-beta1.
Regarding “GGGAGGACGAUGCGGUUAUGGGCGUCAACACCGCUAUUACAGUUUUCGCCUCCCCCAGACGACUCGCCCGA”, the binding signal with KGF (hKGF) is greater than 34000 fold Kd vs hTGF-beta1; with VEGF (hVEGF) it was greater than 340000 fold Kd vs hTGF-beta1; in the assay with TGF-beta2 it was greater than 340000 fold Kd vs hTGF-beta1.
